Sampled rows, rich in hits. Any-hit rate of the full collection: about 7.2%.
RE007 growth inh = qHTS Assay for Inhibitors of the HIV-1 protein Vpr | S. pombe RE007 Vpr strain, BacTiter-Glo ATP luminescence, 24 h | Potency, µM (series often up to 92.2 µM), most hits filed as inhibitors | 360,000 tested, 0.21% active | AID 651644, 2012; active = well fitted falling curve with a large enough effect; inconclusive = small, poorly fitted or top-dose-only effect; inactive = no such curve, though single readings can be large or run the other way; also: nearly all actives have a fitted effect of over 50% in size
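Fission yeast strain RE007, carrying one chromosomally integrated HIV-1 vpr copy, was seeded at OD 0.01 in PMG+AL medium with 23 nL pinned compound. After 24 h at 30 °C and 99% humidity, viability was read by BacTiter-Glo luminescence.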
LASV entry inh = qHTS for Inhibitors of binding or entry into cells for Lassa Virus. AID 540256, 2011. Potency, µM (titrated, usually from 37.9 µM), hits mostly inhibitors. Lassa virus pseudotype entry inhibition, cell reporter. 300,000 tested, 1.2% active; calls by dose curve; tested in HEK293 cells; also: nearly all actives have a fitted effect of over 50% in size
MARV entry inh = qHTS for inhibitors of binding or entry into cells for Marburg Virus; 300,000 tested, 1.8% active; Potency, µM (doses to about 37.8 µM), usual class: inhibitors; Marburg virus pseudotyped entry inhibition, cell reporter; calls by dose curve; tested in HEK293 cells
Sm TGR inh = qHTS Assay for the Inhibitors of Schistosoma Mansoni Peroxiredoxins; Schistosoma mansoni thioredoxin glutathione reductase (TGR), Q962Y6; purified TGR, DTNB reduction, TNB absorbance 405 nm; Potency, µM (titrated, usually from 114 µM), most hits filed as inhibitors; 360,000 tested, 3% active; also: nearly all actives have a fitted effect of over 60% in size
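First, TGR (20 nM dispensed) and NADPH were mixed with compound. Second, a 15 min room-temperature incubation followed. Third, further NADPH and then DTNB were added to start the reaction. Finally, TNB absorbance was monitored kinetically.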
FMDV inh = High Throughput Screening for Foot and Mouth Disease Virus Antivirals; FMDV antiviral cell-based qHTS; Potency, µM (series often up to 57.9 µM), actives largely listed as inhibitors; 410,000 tested, 1.2% active; AID 1159524, 2015; calls by dose curve; tested in HEK293T cells; also: read-out not given here; nearly all actives have a fitted effect of over 45% in size
HCV inhibitor = qHTS Assay for Inhibitors of Hepatitis C Virus (HCV). AID 651820, 2012. Huh7.5.1 HCVcc-Cre infection, luciferase reporter, 44 h. 340,000 tested, 3.4% active. Potency, µM (top dose mostly 41.8 µM), usual class: inhibitors
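After 44 h co-culture of compound, cells and HCVcc-Cre (~0.5 moi), substrate is added for 15 min at room temperature and luciferase measured over 15 sec. Cells were seeded at 1,000/well and pre-cultured 4 h.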
A number is an active result; 0 = inactive; ? = inconclusive; - = no result given. Unless noted, calls follow the shape of the dose curve; as a rule, active = well fitted curve in the direction sought with a large enough effect; inconclusive = small, poorly fitted or top-dose-only effect, or another doubt; inactive = no such curve, though single readings can be large; an effect the other way counts as inactive or inconclusive.

SMILES	RE007 growth inh	LASV entry inh	MARV entry inh	Sm TGR inh	FMDV inh	HCV inhibitor
CCCC(=O)NCCc1nc2ccccc2n1Cc1c(F)cccc1Cl	-	0	0	0	?	-
Cc1ccc2c(c1)Oc1ccc(NC(=O)CCl)cc1C(=O)N2	0	?	?	11.2µM	14.1µM	?
O=C(C1CC1)N(CCc1ccccc1)Cc1nc2ccccc2c(=O)[nH]1	0	0	0	0	28µM	0
Cc1ccc(-c2onc(C)c2C)cc1S(=O)(=O)N1CCc2ccccc21	-	0	-	0	?	-
CNc1cccnc1C=NNC(N)=S	0	0.63µM	1.3µM	-	0	3.5µM
N=c1c2c(-c3ccccc3)c(-c3ccccc3)n(Cc3ccccc3)c2ncn1CCCn1ccnc1	0	?	?	0	0	0.5µM
COc1ccc(CN2Cc3ccccc3OC(c3ccccc3OC)C2)cc1O (stereo unspecified)	-	-	-	-	0	-
COC(=O)[C@@]1(C=C2c3ccc(F)cc3[C@@H](OC)[C@@H]2C)[C@@H]2Oc3ccccc3[C@@H]21	-	-	0	-	-	-
Cc1ccc(-c2nc(-c3ccccn3)no2)cc1	16µM	0.32µM	1.1µM	0	2.8µM	?
CCOc1ccc(C(C(=O)NC2CCCC2)N(C(=O)c2snc(C(N)=O)c2N)c2cccc(O)c2)cc1 (stereo unspecified)	0	?	?	0	0	12.6µM
CC(=O)c1sc(NC(=O)C2(F)C(F)(F)C(F)(F)C(F)(F)C(F)(F)C2(F)F)nc1C	0	1.6µM	2.6µM	50µM	-	10µM
CCC(C(=O)NCCc1ccc(Cl)cc1)n1nc(C)c2c(C)n(-c3ccccc3)nc2c1=O (stereo unspecified)	-	0	-	0	?	-
CN(C)Cc1cc(C(C)(C)c2cc(CN(C)C)c(O)c(CN(C)C)c2)cc(CN(C)C)c1O	0	?	11.6µM	0	0	0
CSC(=S)NN=C(C)c1cccc(C)n1	?	?	5µM	-	0	4µM
Cc1ccc(NP(=O)(c2ccccc2)c2nc3ccccc3s2)cc1 (stereo unspecified)	0	-	-	16µM	0	0
COc1cc(CNCCCN2CCOCC2)c(Br)cc1OCC(=O)Nc1ccccc1C	0	0	?	0	0	1.6µM
CCN1c2ccccc2-c2nc(SCC(=O)Nc3ccc(C)c(Cl)c3)ncc2S1(=O)=O	-	?	-	0	0	-
CCCC12C(=O)C(C)(C(c3ccccc3)=C1c1ccccc1)C1C(=O)N(c3ccc(C)cc3)C(=O)C12 (stereo unspecified)	0	?	?	0	?	4.5µM
Cc1ccc(Cn2ccc(=O)c(OCc3ccccc3)c2C)cc1	0	0	0	0	0	0
Cc1cccc(/C=N/Nc2cc(N3CCOCC3)nc(N3CCOCC3)n2)c1	0	?	1.41µM	0	0	6.31µM
CCOc1ccc(Br)cc1CNc1ccc2c(c1)OCCO2	0	0	?	0	0	11µM
CCOc1ccc(NC(=O)Cn2c(=O)n(CCCS(=O)(=O)C3CCCCC3)c(=O)c3ccccc32)cc1	-	0	0	0	0	-
COc1cc(/C=N/N(c2ccccc2)c2ccccc2)ccc1O	?	0	0	0	0	?
COc1ccccc1NC(=S)NC(=O)CCc1ccccc1	0	?	?	4.5µM	0	0
CC(=O)Nc1ccc(C2=NNC(=Nc3cccc(S(=O)(=O)N(C)C)c3)SC2)cc1	0	-	-	-	0	?
SMILES	RE007 growth inh	LASV entry inh	MARV entry inh	Sm TGR inh	FMDV inh	HCV inhibitor
CCCOc1ccc(C2C3=C(CCCC3=O)N(CC(=O)O)C3=C2C(=O)CCC3)cc1OCC	0	0	0	0	0	0
C=CCn1c2ccccc2c(=O)c2cc(C#CC[C@@H](C)O)ccc21	0	-	-	50µM	0	13µM
COc1ccc(C(=O)N2CCC(C(=O)c3ccc(F)cc3)CC2)cc1	0	0	?	0	?	0
COc1ccc(CC(=O)N2CCc3cc(OC)c(OC)cc3C2COc2ccc(F)cc2)cc1OC (stereo unspecified)	-	?	-	0	25µM	-
CC(Sc1nnc(-c2ccccc2)c(-c2ccccc2)n1)C(=O)N1CCc2ccccc21 (stereo unspecified)	0	?	11.2µM	0	?	?
Cc1ccc(N2C(=O)NC(=O)/C(=C/C=C/c3ccco3)C2=O)cc1	0	0	?	?	?	?
COc1ccc(-n2nc3c(N4CCC(C(=O)NCc5cccc(C)c5)CC4)nnc(C)c3c2C)cc1	0	-	-	0	0	?
Cc1ccc(Cc2nc(-c3ccccn3)no2)cc1	0	?	0	0	0	0

Screening results: PubChem BioAssay, National Center for Advancing Translational Sciences (NCATS)
